Laboratory results reported in PubChem BioAssay (NCATS).
Inconclusive results are not listed. Where a call stands in place of a potency, no number is given. Values without a mark were called inactive. Activity calls are given as the source filed them. Calls follow the shape of the dose curve; as a rule, active = well fitted cell-killing curve with a large enough effect; inconclusive = small, poorly fitted or top-dose-only effect, or effect the other way; inactive = flat fitted curve, though single readings scatter.

system: Tov112D; assay: Primary qHTS to identify gynecologic anti-cancer compounds using libraries of approved drugs and bioactive compounds (AID 1345084); details: Gynecologic cancer cell panel viability, ATPlite luminescence, 48 h; series mostly up to 57.5 µM; also: nearly all actives have a fitted effect of over 55% in size
Procedure, shortened: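 ATP-based viability (ATPlite), 1,000 cells/well, 16 h pre-incubation, 48 h compound at 37 C, 5% CO2, 15 min RT before read.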

SMILES | Potency | activity change, negative = cytotoxicity
CCC1(O)CC2c3cc(OC)c(OC)cc3CCN2CC1CC(C)C (stereo unspecified) | inactive | 
CC1=CC(=O)CC(C)(C)C1CO[C@@H]1O[C@H](CO)[C@@H](O)[C@H](O)[C@H]1O (stereo partly specified) | inactive | 
C=C1CCC2(OC1)OC1CC3C4CC=C5CC(O)CC(O[C@@H]6OC[C@H](OC(=O)C(O)C(C)CC)[C@H](O)[C@H]6O[C@@H]6O[C@@H](C)[C@H](O)[C@@H](O)[C@H]6O)C5(C)C4CCC3(C)C1C2C (stereo partly specified) |  | 19.2% [at 11.6 µM]
CC(O)C/C=C/C=C/C(=O)OC1C=C2COC(=O)C2(O)C2(C)CCCC(C)(C)C12 (stereo unspecified) | inactive | 
N[C@@H](CC(=O)Nc1ccc(Oc2cc(F)c(F)cc2Br)cc1)C(=O)O | inactive | 
COc1ccc(CC(=O)NCc2ccccc2-c2ccccc2C(=O)NCCc2cccnc2)cc1 | inactive | 
CC1OC(OC2C(OC(=O)[C@]34CCC(C)(C)C[C@H]3C3=CCC5[C@@]6(C)CC[C@H](OC7OC(C(=O)O)C(O)C(O)C7O)C(C)(C)C6CC[C@@]5(C)[C@]3(C)CC4O)OC(CO)C2O)C(O)C(O)C1OC1OCC(O)C(O)C1O (stereo partly specified) |  | -3.39% [at 11.6 µM]
C=C1CC/C=C(/CO)C(=O)C[C@@H]2[C@@H]1C[C@@]2(C)COC(C)=O | inactive | 
O=C(OC[C@H]1O[C@H](O[C@]2(CO)O[C@H](CO)[C@@H](O)[C@@H]2O)[C@H](O)[C@@H](O)[C@@H]1O)c1ccc(O)cc1 | inactive | 
C=CCC/C=C/C#CCCCCCCCC[C@H]1C(=O)O[C@H](C)[C@@H]1O | inactive | 
COc1cc2c(cc1O)CC(O)(CO)C(CO)C2c1ccc(OC2OC(CO)C(O)C(O)C2O)c(OC)c1 (stereo unspecified) | inactive | 
